# In the supplement of paper PMC8728848:
# The entries come from a sample that favours the strongest signals as a whole.
# B1: HA-00510 (Pseudomonas aeruginosa), Q02V39_PSEAB (protein)
# chain: GVPIVNIATPNGAGLSNNHFRDYNVGANGLILNNATGKTQGTQLGGIILGNPNLKGQAAQVILNQVTGGNRSTLAGYTEVAGQSARVIVANPHGITCQGCGFINTPRATLTTGKPIMDGQRLERFQVDGGDIVVEGAELNVGNLEQFDLITRSAKLNAKLYAKNLNIVTGRNDVQADSLQATPRAADGSEKPQLAIDSSALGGMYAGAIRLVGTEQGVGVKLAGDMAASGGDIRIDASGKLSLAQASSQGDLKIAAQAVELNGKTYAGGSAEIRSAEELVNRQS
# B2: F17dG (Escherichia coli), Q47199 (protein)
# chain: MTNFYKVFLAVFILVCCNISQAAVSFIGSTENDVGPSPGSYSRTHAMDNLPFVYNTGNNIGYQNANVWRISKGFCVGLDGKVDLPVVGSLDGQSIYGLTEEVGLLIWMGDTNYSRGTAMSGNSWENVFSGWCVGANTASTQGLSVRVTPVILKRNSSARYSVQKTSIGSIRMRPYNGSSAGSVQTTVNFSLNPFTLNDTVTSCRLLTPSAVNVSLAAISAGQLPSSGDEVVAGTTSLKLQCDAGVTVWATLTDATTPSNRSDILTLTGASTATGVGLRIYKNTDSTPLKFGPDSPVKGNENQWQLSTGTETSPSVRLYVKYVNTGEGINPGTVNGISTFTFSYQ
# Assays:
# Experiment in all cases: glycan array binding signal (z-score within array); higher = stronger binding
# Conditions in all cases: glycan notation: IUPAC condensed, linker removed
# [1] = biological target: GlcNAc(b1-4)GlcNAc(b1-4)GlcNAc(b1-4)GlcNAc(b1-4)GlcNAc
# Method in brief: (§1)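 Arrays were curated from the Consortium for Functional Glycomics database, 3228 in total, and kept only where the protein sequence was available. Binding is expressed as a within-array Z-score. This score was averaged across arrays of the same protein sequence at different concentrations or buffers and across linkers, and negative values can be read as non-binding.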
# [2] = biological target: Kdn(a2-6)Gal(b1-4)GlcNAc
# Method in brief: as §1
# [3] = biological target: Man(a1-2)Man(a1-3)[Man(a1-6)]Man(a1-6)[Man(a1-2)Man(a1-3)]Man(b1-4)GlcNAc(b1-4)GlcNAc
# Method in brief: as §1
# [4] = biological target: Man(a1-3)[Man(a1-6)]Man(a1-6)[Man(a1-3)]Man
# Method in brief: as §1
# [5] = biological target: Neu5Ac(a2-3)Gal(b1-3)GalNAc(b1-4)[Neu5Ac(a2-3)]Gal(b1-4)Glc
# Method in brief: as §1
# [6] = biological target: Neu5Ac(a2-3)Gal(b1-3)GlcNAc(b1-2)Man
# Method in brief: as §1
# [7] = biological target: Neu5Ac(a2-3)Gal(b1-4)GlcNAc(b1-2)Man
# Method in brief: as §1
# [8] = biological target: Neu5Ac(a2-3)Gal(b1-4)GlcNAc(b1-2)Man(a1-3)[Neu5Ac(a2-3)Gal(b1-4)GlcNAc(b1-2)Man(a1-6)]Man(b1-4)GlcNAc(b1-4)[Fuc(a1-6)]GlcNAc
# Method in brief: as §1
# [9] = biological target: Neu5Ac(a2-3)Gal(b1-4)GlcNAc(b1-2)[Neu5Ac(a2-3)Gal(b1-4)GlcNAc(b1-4)]Man(a1-3)[GlcNAc(b1-4)][Neu5Ac(a2-3)Gal(b1-4)GlcNAc(b1-2)[Neu5Ac(a2-3)Gal(b1-4)GlcNAc(b1-6)]Man(a1-6)]Man(b1-4)GlcNAc(b1-4)GlcNAc
# Method in brief: as §1
# [10] = biological target: Neu5Ac(a2-3)Gal(b1-4)GlcNAc(b1-3)Gal(b1-4)GlcNAc(b1-3)Gal(b1-4)GlcNAc(b1-2)Man(a1-3)[Neu5Ac(a2-3)Gal(b1-4)GlcNAc(b1-3)Gal(b1-4)GlcNAc(b1-3)Gal(b1-4)GlcNAc(b1-2)Man(a1-6)]GalNAc
# Method in brief: as §1
# [11] = biological target: Neu5Ac(a2-3)Gal(b1-4)GlcNAc(b1-3)Gal(b1-4)GlcNAc(b1-3)[Neu5Ac(a2-3)Gal(b1-4)GlcNAc(b1-3)Gal(b1-4)GlcNAc(b1-6)]GalNAc
# Method in brief: as §1
# [12] = biological target: Neu5Ac(a2-3)Gal(b1-4)[Fuc(a1-3)]GlcNAc(b1-2)Man
# Method in brief: as §1
# [13] = biological target: Neu5Ac(a2-3)Gal(b1-4)[Fuc(a1-3)]GlcNAc(b1-3)GalNAc
# Method in brief: as §1
# [14] = biological target: Neu5Ac(a2-3)[GalNAc(b1-4)]Gal(b1-4)Glc
# Method in brief: as §1
# [15] = biological target: Neu5Ac(a2-6)Gal
# Method in brief: as §1
# [16] = biological target: Neu5Ac(a2-6)Gal(b1-4)GlcNAc(b1-2)Man
# Method in brief: as §1
# [17] = biological target: Neu5Ac(a2-6)Gal(b1-4)GlcNAc(b1-2)Man(a1-3)Man(b1-4)GlcNAc(b1-4)GlcNAc
# Method in brief: as §1
# [18] = biological target: Neu5Ac(a2-6)Gal(b1-4)GlcNAc(b1-2)Man(a1-6)[GlcNAc(b1-2)Man(a1-3)]Man(b1-4)GlcNAc(b1-4)GlcNAc
# Method in brief: as §1
# [19] = biological target: Neu5Ac(a2-6)Gal(b1-4)GlcNAc(b1-3)Gal(b1-3)GlcNAc
# Method in brief: as §1
# [20] = biological target: Neu5Ac(a2-6)Gal(b1-4)GlcNAc(b1-3)Gal(b1-4)GlcNAc(b1-3)Gal(b1-4)GlcNAc(b1-2)Man(a1-3)[Neu5Ac(a2-6)Gal(b1-4)GlcNAc(b1-3)Gal(b1-4)GlcNAc(b1-3)Gal(b1-4)GlcNAc(b1-2)Man(a1-6)]GalNAc
# Method in brief: as §1
# [21] = biological target: Neu5Ac(a2-6)Gal(b1-4)GlcNAc(b1-3)Gal(b1-4)GlcNAc(b1-3)[Neu5Ac(a2-6)Gal(b1-4)GlcNAc(b1-3)Gal(b1-4)GlcNAc(b1-6)]GalNAc
# Method in brief: as §1
# [22] = biological target: Neu5Ac(a2-8)Neu5Ac
# Method in brief: as §1
# [23] = biological target: Neu5Ac(a2-8)Neu5Ac(a2-3)[GalNAc(b1-4)]Gal(b1-4)Glc
# Method in brief: as §1
# [24] = biological target: Neu5Ac9Ac(a2-3)Gal(b1-4)GlcNAc
# Method in brief: as §1
# [25] = biological target: Neu5Gc(a2-6)GalNAc
# Method in brief: as §1
# [26] = biological target: Neu5Gc(b2-6)Gal(b1-4)GlcNAc
# Method in brief: as §1
# [27] = biological target: Fuc(a1-2)Gal(b1-4)GlcNAc
# Method in brief: as §1
# [28] = biological target: Fuc(a1-2)[Gal(a1-3)]Gal
# Method in brief: as §1
# [29] = biological target: Fuc(b1-3)GlcNAc
# Method in brief: as §1
# [30] = biological target: Gal(a1-3)[Gal(a1-4)]Gal(b1-4)GlcNAc
# Method in brief: as §1
# [31] = biological target: Gal(b1-3)[Neu5Ac(a2-6)]GalNAc
# Method in brief: as §1
# [32] = biological target: Gal(b1-4)GlcNAc(b1-3)Gal(b1-4)GlcNAc
# Method in brief: as §1
# [33] = biological target: GlcNAc(b1-3)Gal
# Method in brief: as §1
# [34] = biological target: GlcNAc(b1-3)Gal(b1-4)Glc
# Method in brief: as §1
# [35] = biological target: GlcNAc(b1-3)[GlcNAc(b1-6)]Gal(b1-4)GlcNAc
# Method in brief: as §1
# [36] = biological target: GlcNAc(b1-3)[GlcNAc(b1-6)]GalNAc
# Method in brief: as §1
# [37] = biological target: GlcNAc(b1-4)[GlcNAc(b1-6)]GalNAc
# Method in brief: as §1
# [38] = biological target: Neu5Ac(a2-3)Gal(b1-3)GalNAc(b1-3)Gal(a1-4)Gal(b1-4)Glc
# Method in brief: as §1
# [39] = biological target: Neu5Ac(a2-3)Gal(b1-3)GalNAc(b1-3)Gal(b1-4)GlcNAc
# Method in brief: as §1
# [40] = biological target: Neu5Ac(a2-3)Gal(b1-4)GlcNAc
# Method in brief: as §1
# [41] = biological target: Neu5Ac(a2-3)GalNAc
# Method in brief: as §1
binder,measurement,setting,value
B1,glycan array binding signal (z-score),[1],0.345
same,glycan array binding signal (z-score),[2],-0.045
same,glycan array binding signal (z-score),[3],-0.534
same,glycan array binding signal (z-score),[4],-0.502
same,glycan array binding signal (z-score),[5],0.112
same,glycan array binding signal (z-score),[6],-0.852
same,glycan array binding signal (z-score),[7],1.18
same,glycan array binding signal (z-score),[8],0.601
same,glycan array binding signal (z-score),[9],0.048
same,glycan array binding signal (z-score),[10],3.77
same,glycan array binding signal (z-score),[11],-0.447
same,glycan array binding signal (z-score),[12],-1.16
same,glycan array binding signal (z-score),[13],2.86
same,glycan array binding signal (z-score),[14],-0.269
same,glycan array binding signal (z-score),[15],0.437
same,glycan array binding signal (z-score),[16],2.52
same,glycan array binding signal (z-score),[17],-0.14
same,glycan array binding signal (z-score),[18],-0.425
same,glycan array binding signal (z-score),[19],2.34
same,glycan array binding signal (z-score),[20],3.69
same,glycan array binding signal (z-score),[21],2.75
same,glycan array binding signal (z-score),[22],0.611
same,glycan array binding signal (z-score),[23],-0.094
same,glycan array binding signal (z-score),[24],0.419
same,glycan array binding signal (z-score),[25],-0.059
same,glycan array binding signal (z-score),[26],-0.019
B2,glycan array binding signal (z-score),[27],-0.185
same,glycan array binding signal (z-score),[28],-0.276
same,glycan array binding signal (z-score),[29],-0.225
same,glycan array binding signal (z-score),[30],-0.399
same,glycan array binding signal (z-score),[31],-0.194
same,glycan array binding signal (z-score),[32],-0.287
same,glycan array binding signal (z-score),[33],4.56
same,glycan array binding signal (z-score),[34],5.88
same,glycan array binding signal (z-score),[35],5.46
same,glycan array binding signal (z-score),[36],6.17
same,glycan array binding signal (z-score),[37],-0.009
same,glycan array binding signal (z-score),[38],-0.399
same,glycan array binding signal (z-score),[39],-0.204
same,glycan array binding signal (z-score),[40],-0.354
same,glycan array binding signal (z-score),[41],-0.327
